# Bioassay records: PubChem, several laboratories
# F508del corr = correctors of CFTR F508del function in bronchial epithelial cells; CFBE cells, YFP halide quenching; stimulated with forskolin plus potentiator P3; % fluorescence drop versus neutral controls; activity (quench increase), % at 7.58 µM; hit rate 0.36% among 350,000; AID 720511;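 active means mean added fluorescence quench of at least 8% versus neutral control, with both replicates also reaching 8%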;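 further: cells transiently co-express mutant CFTR-F508del with the halide-sensitive YFP; corrector assay measuring rescue of mutant channel to the surface after 24 h compound exposure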
# MPTP block = permeability transition pore inhibition; isolated mouse mitochondria, Ca2+ swelling absorbance, 30 min; inhibition, % at 10 µM; hit rate 1.4% among 360,000; AID 602449;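 active means inhibition of 50% or more, scaled per plate between neutral and stimulator controls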;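 further: 0% = DMSO wells given calcium and 100% = 1 mM EGTA wells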
# NRP1-CendR mod = modulators of CendR peptide binding to human neuropilin-1; FAM-RPARPAR peptide binding to NRP-1, fluorescence polarization; AID 602438; hit rate 0.85% among 360,000; inhibition, % at 25 µM; O14786;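 active means inhibition or corrected inhibition above about 18%, plus a signal ratio from 0.5 to 1.5, limit read from the data, passing the limit was not always enough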
# ATG4B inhibitor = ATG4B (human) cysteine protease inhibition; inhibition, % at 8.33 µM; ATG4B cleavage of LC3-PLA2, NBD-HPC fluorescence, 1 h; Q9Y4P1; hit rate 0.51% among 340,000; AID 504462; in the data active means inhibition above about 40%
# Target sequence (Q9Y4P1 whole entry, looked up): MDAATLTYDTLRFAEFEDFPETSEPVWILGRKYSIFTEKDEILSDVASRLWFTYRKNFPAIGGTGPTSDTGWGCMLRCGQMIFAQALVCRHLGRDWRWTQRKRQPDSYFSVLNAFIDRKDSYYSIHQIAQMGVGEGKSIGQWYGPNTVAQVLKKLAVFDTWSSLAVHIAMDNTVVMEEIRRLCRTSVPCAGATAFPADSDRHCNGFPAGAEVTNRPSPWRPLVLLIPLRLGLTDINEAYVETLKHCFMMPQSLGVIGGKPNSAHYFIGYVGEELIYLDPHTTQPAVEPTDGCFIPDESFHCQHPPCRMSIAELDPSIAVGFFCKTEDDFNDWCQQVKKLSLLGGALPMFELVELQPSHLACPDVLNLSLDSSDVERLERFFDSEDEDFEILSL
# SKN-1 inh = inhibitors of C. elegans SKN-1; inhibition, % at 21.8 µM; hit rate 0.49% among 360,000; C. elegans VP596 Pgst-4::GFP/RFP ratio, acrylamide-induced, 24 h;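 active means interference check ratio from 0.5 to 1.5 plus GFP to RFP signal ratio inhibition reaching or exceeding a fixed threshold, cut at about 30% in these data, passing the limit was not always enough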
# An asterisk follows results filed as active; i = inactive; / = not tested or not shown; ! = not active in a repeat. In the library only some 2.7% were active in any assay of this set; here they are far more common.
SMILES,F508del corr,MPTP block,NRP1-CendR mod,ATG4B inhibitor,SKN-1 inh
O=c1nc2s/c(=C\c3ccc(-c4ccccc4[N+](=O)[O-])o3)c(=O)n2nc1-c1ccccc1,/,4.6,35.7*,-1.8,11.1
O=C(Nc1cc(Cl)cc(Cl)c1)N[C@H]1CC[C@H](CCNS(=O)(=O)c2cccc(F)c2)O[C@@H]1CO,1.6,/,/,/,/
O=C1c2cccc3cc([N+](=O)[O-])cc(c23)C(=O)N1CCN1CCCC1,7.4,-0.3,30.1*,-3.2,3.5
Cc1cccnc1N(C(=O)Nc1ccccc1)C1=NCC(C)(C)S1,/,-0.3,2.1,-12.2,2.4
COc1ccc(NC(=O)C2CCN(C(=O)Nc3ccccc3)CC2)cc1S(=O)(=O)N(C)C,-0.4,0.1,23.3*,-11.8,-2.6
COCC(=O)N(C)C[C@@H]1Oc2ncc(-c3cccc(OC)c3)cc2C(=O)N([C@@H](C)CO)C[C@H]1C,0.5,/,/,/,/
COc1ccc(-n2nnnc2SCC(=O)N(C)C2CCS(=O)(=O)C2)cc1 (stereo not drawn),1.4,-1.0,26.5*,-3.2,2.2
CO[C@@H]1CN(C)C(=O)c2cc(NC(=O)Nc3cccc(F)c3)ccc2OC[C@H](C)N(C(C)=O)C[C@H]1C,-2.3,/,/,/,/
C[C@H](CO)N1C[C@H](C)[C@@H](CN(C)C(=O)Nc2ccccc2)OCCCC[C@H](C)Oc2ccc(NC(=O)C3CCCCC3)cc2C1=O,3.5,/,/,/,/
CN(C)/C=C1\C=C2C(=O)c3ccccc3N2C1=O,31.8*,1.2,130.4,i,-54.8
c1ccc(OCc2cc(-c3ccccc3)no2)cc1,1.5,2.6,4.8,7.7,45.0*
CC(=C/c1ccco1)/C=N/N1CCN(c2ccccc2)CC1,/,-0.2,-0.9,-1.5,36.0*
O=C(CSc1nnc(CNC(=O)c2ccco2)o1)Nc1cccc(F)c1,0.1,-0.1,19.4*,-8.1,-14.0
CCC(=O)N1CC2(C1)CN(Cc1ccccn1)[C@H](CO)c1[nH]c3cc(OC)ccc3c12,1.2,/,/,/,/
CC(OC(=O)c1cccs1)C(=O)NC1CCCCC1C (stereo not drawn),28.6*,0.2,3.6,-65.5,-6.9
COCCCn1c(SCC(=O)NC(C)C)nnc1-c1ccccc1,/,0.4,-5.0,7.6,36.3*
O=C(Nc1cccnc1)OCc1ccccc1,3.9,-0.3,11.3,-0.5,1.7
c1csc(-c2csc(-c3cccs3)n2)c1,/,2.5,5.0,-5.5,92.7*
CCCCCCCCn1ccc(=N)cc1,-1.3,-0.7,-4.3,-3.1,1.1
C[C@H]1CN([C@@H](C)CO)C(=O)CCCn2cc(nn2)CO[C@@H]1CN(C)C(=O)Nc1ccc(N2CCN(C)CC2)cc1,2.3,0.5,21.0*,/,-1.0
Clc1ccc(OCCCc2nc(-c3ccncc3)no2)c(Cl)c1,/,-0.6,-13.0,-14.1,43.3*
CN1CCN(c2nc(-c3cccnc3)nc3scc(-c4ccccc4)c23)CC1,1.1,1.0,-3.0,-12.0,13.7
Clc1ccc(-c2nnc(NCc3ccccc3)c3ccccc23)cc1,/,49.7,2.8,-1.7,-1.4
COC(=O)c1cc(C(=O)OC)n(Cc2ccc(Br)cc2)n1,/,0.9,31.7*,1.7,17.1
CC(=O)Nc1ccc2nc(NS(=O)(=O)c3ccc(C)cc3)sc2c1,-4.5,-1.4,6.9,-5.5,12.6
SMILES,F508del corr,MPTP block,NRP1-CendR mod,ATG4B inhibitor,SKN-1 inh
CN(C(=O)c1ccccc1OC1CCN(S(C)(=O)=O)CC1)C1CCOC1 (stereo not drawn),8.5*,-0.8,12.1,-3.0,-3.0
CCOC(=O)C1CCCN(CCC(=O)Nc2ccccc2C)C1 (stereo not drawn),-2.3,2.4,22.6*,-7.4,0.2
C=CCN1C(=O)/C(=C/C=C2/N(CC)c3ccc(S(=O)(=O)N(C)C)cc3N2CC)SC1=S,11.4*,7.8,51.3,0.1,46.5
Cc1noc(C)c1C(=O)OCC(=O)NCc1ccccc1,-0.3,0.1,23.6*,-2.1,9.2
O=c1cc(-c2ccccc2Cl)oc2cc(O)cc(O)c12,2.7,12.8,-8.1,-8.2,3.9
Cc1ccccc1S(=O)Cc1ccc(C(=O)N2CCN(C(=O)c3ccco3)CC2)o1 (stereo not drawn),1.1,-1.3,7.6,-4.0,35.2*
CO[C@@H]1CN(C)C(=O)c2cc(NS(=O)(=O)c3ccc(Cl)cc3)ccc2OC[C@H](C)N(C)C[C@@H]1C,-0.5,/,/,/,/
O=C(NCC[C@H]1CC[C@H](NC(=O)C2CCCCC2)[C@H](CO)O1)c1cnccn1,-1.3,/,/,/,/
Clc1ccc(Cl)c(-c2nc(-c3ccncc3)no2)c1,3.0,4.3,-8.0,-5.3,16.3
O=C/C=C/c1ccc(/C=C/c2ccccc2)cc1,-2.8,/,/,/,/
c1ccc(-c2ccc(-c3nc(-c4ccncc4)no3)cc2)cc1,/,0.3,1.0,5.8,10.7
COc1cccc(CNC(=O)C[C@@H]2CC[C@@H](NC(=O)C3CCOCC3)[C@H](CO)O2)c1,1.5,/,/,/,/
CS(=O)(=O)N1CC2(C1)[C@H](c1ccccc1)[C@H](CO)N2CCC(F)(F)F,-2.3,/,/,/,/
CCN1/C(=C/c2cc[n+](CCCS(=O)(=O)[O-])c3ccccc23)Sc2ccccc21,4.9,0.8,-65.2,-3.1,19.9
O=C(NCCn1cccn1)C1CCC(=O)N(CCc2cccc(F)c2)C1 (stereo not drawn),-3.4,0.9,47.4*,-2.5,-2.8
C[C@H](CO)N1C[C@H](C)[C@H](CN(C)C(=O)Nc2ccccc2)Oc2ncccc2C1=O,-1.7,/,/,/,/
C/C=C/c1ccc([C@H]2[C@@H](CO)N(C(C)=O)[C@H]2CNC(=O)CC2CC2)cc1,1.6,/,/,/,/
Cc1ccc(/C=N/NS(=O)(=O)c2ccc([N+](=O)[O-])cc2)o1,/,0.6,-4.1,-10.3,4.1
O=C(Nc1ncc([N+](=O)[O-])s1)c1ccc2c(c1)OCO2,0.1,30.3,-2.8,-7.0,-5.3
C#Cc1ccc(NC(=O)C2(C)CCN2C(=O)c2cc(C)n(C)n2)cc1 (stereo not drawn),8.1*,-0.8,-11.1,/,-8.8
C[C@@H]1CN([C@@H](C)CO)C(=O)c2cc(C#CC3CCCC3)cnc2O[C@@H]1CN(C)C(=O)Cc1ccccn1,0.7,/,/,/,/
CCOC(=O)C[C@H]1c2cc(C(F)(F)F)ccc2S(=O)(=O)N1Cc1ccccc1,-1.5,0.8,26.1*,-7.9,4.3
O=C(C[C@@H]1CC[C@@H]2[C@H](COC[C@@H](O)CN2Cc2ccccc2)O1)N[C@@H]1CCN(Cc2ccccc2)C1,5.8,/,/,/,/
Cc1ccc(COn2c(-c3ccc(Cl)cc3Cl)nc3ncccc32)cc1,/,-6.4,33.4*,1.8,21.0
CO[C@H]1CN(C)C(=O)c2cc(NC(C)=O)ccc2OC[C@H](C)N(C(=O)C2CCOCC2)C[C@H]1C,-0.7,/,/,/,/
CN1C(=O)c2cc(NC(=O)c3cccs3)ccc2OC[C@H]2O[C@H](CC(=O)NCC3CC3)CC[C@H]21,-1.1,/,/,/,/
CC(C)OP(=O)(c1ccc(N(C)C)cc1)C(Nc1ccccc1)c1ccccc1 (stereo not drawn),4.1,4.6,30.8*,-12.4,-19.8
Cc1ccccc1S(=O)(=O)N1C[C@@H]2N[C@H](C1)C2c1ccc(-c2cccc(C#N)c2)cc1 (stereo partly drawn),8.4*!,/,/,/,/
